Screening results (PubChem)
The list is not random: actives were taken first. Their share in the collection is about 3.6%.
Mtb FBA inh: Mtb FBA enzyme inhibitors, primary screen, biochemical, fluorescence, strain H37Rv | purified M. tuberculosis FBA, fluorescence read-out | inhibition, % at 1 µM | Fructose-bisphosphate aldolase (Mycobacterium tuberculosis (strain ATCC 25618 / H37Rv)), … | hit rate 2.3% among 360,000 | AID 588726, 2011; in the data active means inhibition above about 27%
Target sequence (P9WQA3 whole entry, looked up): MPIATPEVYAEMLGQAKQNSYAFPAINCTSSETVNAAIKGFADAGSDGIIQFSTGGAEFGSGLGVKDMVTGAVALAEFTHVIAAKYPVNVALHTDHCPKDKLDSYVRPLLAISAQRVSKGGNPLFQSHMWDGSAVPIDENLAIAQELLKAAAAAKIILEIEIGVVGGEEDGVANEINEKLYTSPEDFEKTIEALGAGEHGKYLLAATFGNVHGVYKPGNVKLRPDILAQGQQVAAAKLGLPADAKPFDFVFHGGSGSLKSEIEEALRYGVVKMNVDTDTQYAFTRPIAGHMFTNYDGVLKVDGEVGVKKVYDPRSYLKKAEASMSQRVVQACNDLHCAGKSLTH
GDH-TPI counter: GDH-TPI coupling enzyme inhibitors, primary screen, artefact control for M. tuberculosis FBA inhibitor project, biochemical, absorbance, full deck. GDH-TPI coupled enzyme counterscreen, NADH absorbance. inhibition, % at 4.8 µM. hit rate 1.2% among 360,000. AID 588335, 2011; in the data active means inhibition above about 30%
Mtb bLac sens: beta-lactam sensitization of Mtb H37Rv, H37Rv; M. tuberculosis H37Rv growth with meropenem, percent inhibition; inhibition, % at 25 µM; hit rate 0.27% among 330,000; AID 434955, 2010; call rule not given here;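 further: growth measured after seven days incubation then overnight dye step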
Mtb hypoxia inh: PubChem AID 1159583 | M. tuberculosis hypoxia-regulated fluorescent reporter, fluorescence | fluorescence inhibition, % (concentration not given with the values) | hit rate 0.1% among 300,000; in the data active means fluorescence inhibition mostly above about 23%, no sharp cut-off; inactive means mostly below about 17%
VHR inh abs: VHR1 phosphatase inhibitors, primary screen, biochemical, absorbance, uHTS. Dual specificity protein phosphatase 3 (Homo sapiens), P51452. recombinant VHR phosphatase, pNPP absorbance. inhibition, % at 13.3 µM. hit rate 0.52% among 290,000. AID 1654, 2009; in the data active means inhibition above about 50%
Target sequence (P51452 whole entry, looked up): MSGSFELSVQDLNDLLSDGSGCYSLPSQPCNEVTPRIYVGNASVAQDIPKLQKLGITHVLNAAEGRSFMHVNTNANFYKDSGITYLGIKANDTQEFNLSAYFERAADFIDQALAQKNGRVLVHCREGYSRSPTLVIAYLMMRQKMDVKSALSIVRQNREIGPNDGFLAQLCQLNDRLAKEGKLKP
Numbers stand for hits; - = inactive; . = no result shown; + = active, no number.

SMILES	Mtb FBA inh	GDH-TPI counter	Mtb bLac sens	Mtb hypoxia inh	VHR inh abs
CN(C)c1cccc(NC2=CC(=[N+]3CCOCC3)CC(C)(C)C2)c1	-	37	-	-	-
COC(=O)c1ccc(C23CC4(C2)C(CN(C)C4c2ccccc2)C3c2ccc(Cl)nc2)cc1 (stereo unspecified)	.	.	.	-	.
Cc1noc(/C=C/N(C)C)c1S(=O)(=O)N1CCN(c2ccc(F)cc2)CC1	-	34	-	-	-
O=C(NCCc1ccc(Cl)cc1)c1ccc(CNc2c(N3CCOCC3)c(=O)c2=O)cc1	-	-	-	42	-
CN(C)c1ccc(C=NNC(=O)CCCCCNC(=O)c2ccccc2)cc1	.	.	.	-	.
CC(=NNC(=O)c1cccc(Br)c1)c1cccnc1	.	.	.	-	.
Cc1ccc(S(=O)(=O)N(C)C)cc1NC(=O)c1cc(-c2ccco2)nc2ccccc12	45	-	-	-	-
Fc1ccc(C2=CC(c3ccc(Br)o3)n3ncnc3N2)cc1 (stereo unspecified)	43	-	-	.	-
CC(=O)n1cc(C2C=C(C(=O)N3CCN(Cc4ccc5c(c4)OCO5)CC3)OC(OCCCCO)C2)c2ccccc21 (stereo unspecified)	.	.	.	-	.
COc1ccc(C2CC=C(C(=O)O)C(c3ccccc3)N2S(=O)(=O)c2ccc(C)cc2)cc1OC (stereo unspecified)	.	.	.	-	.
O=[N+]([O-])c1ccc(Oc2cccnc2)c([N+](=O)[O-])c1	-	-	.	.	.
Cc1ccc(S(=O)(=O)NN=Cc2ccc(OCC(=O)NC(C)C)cc2)cc1	.	.	.	-	.
Oc1ccc(C=NNc2nc3ccccc3s2)c(O)c1	-	32	.	-	.
COc1ccc(NC(=O)N(C)CC2Oc3ccc(NC(=O)Cc4ccccc4)cc3C(=O)N(C(C)CO)CC2C)cc1 (stereo unspecified)	.	.	.	-	.
CCOC(=O)C(=O)/C(C#N)=C/Nc1ccccc1	-	-	-	.	-
NC(=S)N/N=C/C=C/c1ccccc1	-	38	-	.	-
Cc1ccc(OCCOCCN2CCCC2)c(Br)c1	-	-	-	-	59
Cc1ccc(C(=O)NN=Cc2cc3c(cc2Br)OCO3)s1	.	.	.	-	.
CC(=NO)C1(C)N(O)C(C)(C)C(c2ccc(Br)cc2)=[N+]1[O-] (stereo unspecified)	.	.	.	-	.
CN(C)CCn1nnnc1SCC1=C(C(=O)O)N2C(=O)C(NC(=O)Cc3csc(N)n3)C2SC1 (stereo unspecified)	.	.	.	-	.
Cc1cc(C(=O)N/N=C/C=C/c2ccc(Br)cc2)n[nH]1	-	42	-	.	-
COc1ccc(/C=C2/N=C(SC)NC2=O)cc1OC	-	40	-	-	-
COc1ccccc1Oc1coc2c(CN(C)C)c(O)ccc2c1=O	114	-	-	-	-
Cc1ccc(/C=C2\C(=O)NC(=S)N(c3ccc(F)cc3)C2=O)o1	-	-	-	-	-
Cc1ccc(S(=O)(=O)NC2=C(N3CCN(c4ccccc4F)CC3)C(=O)c3ccccc3C2=O)cc1	-	-	-	.	-
SMILES	Mtb FBA inh	GDH-TPI counter	Mtb bLac sens	Mtb hypoxia inh	VHR inh abs
CC(C)CC(CO)Nc1nc(Nc2cccc(Cl)c2)c2ncn(C(C)C)c2n1 (stereo unspecified)	.	.	.	-	.
COC(=O)C1=C(c2c(C)noc2C)CC2CCC1N2C(=O)NCCOc1ccccc1Cl (stereo unspecified)	.	.	.	-	.
C#CCNC(=O)C(Cc1ccc(C(=O)c2ccccc2)cc1)NC(=O)OC(C)(C)C (stereo unspecified)	.	.	.	-	.
CCN(CC)CCCNC(=O)c1nn2c(C(F)(F)F)cc(-c3ccccc3)nc2c1Cl	-	-	-	-	60
COC(=O)CCS(=O)(=O)c1nc(-c2ccccc2)cc(C(F)(F)F)n1	-	-	-	-	-
Cc1cc(C)c2c(n1)nn1c(N3CCN(Cc4ccccc4)CC3)cc(C)nc21	114	-	.	-	-
CCn1nc(C(=O)NC(CCSC)c2nc3ccccc3[nH]2)c2ccccc2c1=O (stereo unspecified)	.	.	.	-	.
Nc1c(-c2ccc3c(c2)OCCO3)oc2ccccc2c1=O	+	-	-	-	-
Cc1ccc(-c2[nH]c(-c3ccc(C(=O)O)cc3)nc2-c2ccccc2)cc1	+	-	-	.	-
CNC(=O)/C(C#N)=C\c1cc(C)n(-c2ccc(N3CCOCC3)cc2)c1C	-	31	-	-	-
O=C(Nc1cccc(-c2csc(Nc3ccccc3)n2)c1)c1cc([N+](=O)[O-])cc(C(F)(F)F)c1	-	-	-	-	-
Cc1ccc(Cl)cc1-c1ccc(C=Nc2ccc(N3CCOCC3)cc2)o1	-	33	-	-	-
O=C(N/N=C/c1ccc([N+](=O)[O-])o1)c1ccccc1NS(=O)(=O)c1cccs1	-	32	-	.	-
C/C(=N\NC(=O)CN1CCCCC1)c1ccccc1O	-	-	-	.	53
Cc1ccc(CNC(=O)c2c(-c3ccccc3)sc3ccccc23)o1	-	-	-	-	.
COc1cc(CCC(=O)OCC(=O)NCC2CCCCC2)cc(OC)c1OC	-	-	-	-	-
O=C(N/N=C/c1ccco1)c1cccc(NC(=O)c2ccccc2Cl)c1	-	32	-	.	-
COc1ccc(C2/C(=C(/O)c3ccc(C)cc3)C(=O)C(=O)N2c2ccccn2)cc1OC (stereo unspecified)	-	32	-	-	-
COc1ccc(CC(C)=NNC(=S)Nc2ccc(C(C)C)cc2)cc1	.	.	.	-	.
COc1ccc(NC(=O)NC(CCSC)C(=O)O)cc1Cl (stereo unspecified)	.	.	.	-	.
NNC(=O)c1[nH]c2ccc([N+](=O)[O-])cc2c1-c1ccccc1	-	-	-	-	-
COc1ccc(NC(=O)c2cc(-c3ccco3)on2)cc1OC	-	-	-	-	53
CCOC(=O)NN=Cc1cc(C)n(-c2ccccc2)c1C	.	.	.	-	.
O=C(NN=Cc1cccn1-c1ccc([N+](=O)[O-])cc1)C(O)c1ccccc1 (stereo unspecified)	.	.	.	-	.
COC(=O)c1nnn(-c2ccc(Cl)c(Cl)c2)c1C(=O)OC	-	-	-	-	-
SMILES	Mtb FBA inh	GDH-TPI counter	Mtb bLac sens	Mtb hypoxia inh	VHR inh abs
COC(=O)c1ccccc1NC(=O)N1CCN(c2ccc(F)cc2)CC1	-	-	-	-	-
Cc1ccc(C)c(NC(=O)CN(C)C(=O)c2ccc(S(=O)(=O)N3CCCCCC3)cc2)c1	-	-	-	31.3	.
CC(=O)c1ccc(N2CCN(C(=O)C3CCC3)CC2)cc1	-	44.5	-	-	-
O=C(CCC(=O)Nc1ccc(F)cc1)NN=Cc1ccccc1O	.	.	.	-	.
COc1ccc(-c2cc(=Nc3ccccc3)c3cc(C)ccc3o2)cc1	+	-	-	-	-
CC(=O)c1ccc(Nc2nc(C)cc(C)n2)cc1	-	33	-	-	-
Cc1cc(=O)oc2cc(OCC(O)CN3CCc4ccccc4C3)ccc12 (stereo unspecified)	49.8	-	-	.	-
CN1C(=O)C(CC(=O)O)S/C1=N\N=C\c1ccc(O)cc1O (stereo unspecified)	-	52	-	.	-
Cc1cc(-c2n[nH]c(=S)n2N=Cc2cccc(O)c2)n[nH]1	.	.	.	-	.
O=C(N/N=C/c1c(O)n(-c2cccc3ccccc23)c(=O)[nH]c1=O)c1ccncc1	-	43	-	.	-
O=C(/C=C/c1ccc(Br)cc1)Nc1ccc(S(=O)(=O)Nc2ncccn2)cc1	-	-	-	-	-
